Records with an inconclusive call do not appear. Entries that show only a call come without a potency. The source made the active and inactive calls. Unless noted, calls follow the shape of the full dose curve.
How the values were obtained:
[1] = Nuclear factor erythroid 2-related factor 2/antioxidant responsive element (Nrf2/ARE) small molecule agonists: qHTS cell viability counter screen in human keratinocytes (AID 1919968; active = well fitted curve in the direction sought with a large enough effect in the repeat runs; an effect the other way counts as inactive or inconclusive; also: nearly all actives have a fitted effect of over 55% in size; also: potency is read from the fitted curve at half-maximal effect)
Method in brief: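 Stably transfected HaCaT (KeratinoSens), 1,500/well. Test agents in DMSO were applied for 23 h, 37 C/5% CO2. CellTiter-Fluor was incubated 1 h before the fluorescence read.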

[2] = Nuclear factor erythroid 2-related factor 2/antioxidant responsive element (Nrf2/ARE) small molecule agonists: luciferase reporter gene qHTS assay in human keratinocytes (AID 1919969); also: nearly all actives have a fitted effect of over 35% in size; also: potency is read from the fitted curve at half-maximal effect
[3] = biological target: KiSS-1 receptor (Homo sapiens) (UniProt Q969F8); test: Human kisspeptin (KISS1R) small molecule agonists, calcium flux assay in KISS1R-HEK293 cells (AID 1920064; active = well fitted curve in the direction sought with a large enough effect in the repeat runs; an effect the other way counts as inactive or inconclusive)
Method in brief: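 After overnight (18 h) culture at 37 C/5% CO2, human KISS1R-HEK293 cells received calcium dye for 1 h, then test compound; emission at 540 nm (excitation 480 nm) was tracked for 3 min.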

[4] = G protein-coupled receptor (GPCR) small molecule agonists, calcium flux assay: HEK293 wild type cell line counter screen (AID 1920065)
Method in brief: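 Following 18 h incubation at 37 C/5% CO2, plates got calcium dye for 1 h; compounds, ATP or DMSO were then pinned in and fluorescence followed kinetically (480/540 nm).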

[5] = p53 small molecule agonists, cell-based qHTS assay with rat liver microsomes (AID 1963578)
Method in brief: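 With rat liver microsomes and NADPH present (0.5 mg/mL final each), p53RE-bla cells are treated with compound for 16 h at 37 C. LiveBLAzer detection mixture is then applied for 2 h at room temperature in the dark.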

[6] = p53 small molecule agonists, cell-based qHTS assay with human liver microsomes: qHTS cell viability counter screen (AID 1963579); also: nearly all actives have a fitted effect of over 45% in size; also: potency is read from the fitted curve at half-maximal effect
Method in brief: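 In this multiplexed counter screen, the reporter plates were subsequently treated with CellTiter-Glo so that cell viability, reflected by luminescence, could be recorded for p53RE-bla cells dosed 16 h with compounds under microsomal activation (HLM and NADPH).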

[7] = p53 small molecule agonists, cell-based qHTS assay with rat liver microsomes: qHTS cell viability counter screen (AID 1963580); also: nearly all actives have a fitted effect of over 45% in size
Method in brief: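 Cytotoxicity counter screen: intracellular ATP measured by CellTiter-Glo luminescence in the same wells as the beta-lactamase reporter read, on HCT-116 p53RE-bla cells exposed 16 h at 37 C to compounds with rat liver microsomes and NADPH, each 0.5 mg/mL final.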

[8] = p53 small molecule agonists, cell-based qHTS assay: qHTS cell viability counter screen (AID 1963581); also: nearly all actives have a fitted effect of over 45% in size
Method in brief: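 qHTS counter screen: 16 h compound exposure at 37 C of p53RE-bla HCT-116 cells (4,000 per well, seeded 5 h prior), cell viability by ATP luminescence.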

[9] = biological target: 5-hydroxytryptamine receptor 2A (Homo sapiens) (UniProt P28223); test: 5-hydroxytryptamine receptor 2A (HTR2A) small molecule antagonists, cell-based qHTS assay (AID 1963586); also: nearly all actives have a fitted effect of over 45% in size; also: potency is read from the fitted curve at half-maximal effect
Method in brief: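 CHO cells stably expressing human HTR2A were plated for 18 h at 37 C, then loaded with calcium dye for 1 h. Compounds were preincubated 5 min at room temperature before DOI (4 nM solution) was added. Kinetic fluorescence was read for 3 min.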

[10] = biological target: 5-hydroxytryptamine receptor 2A (Homo sapiens) (UniProt P28223); test: 5-hydroxytryptamine receptor 2A (HTR2A) small molecule agonists, cell-based qHTS assay (AID 1963587); also: nearly all actives have a fitted effect of over 30% in size; also: potency is read from the fitted curve at half-maximal effect
Method in brief: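 CHO cells stably expressing human HTR2A, plated 18 h, loaded with calcium dye 1 h at 37 C. Agonist mode: compounds added and intracellular calcium fluorescence recorded kinetically for 2 min at 1 sec intervals.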

[11] = biological target: Muscarinic acetylcholine receptor M1 (Homo sapiens) (UniProt P11229); test: Cholinergic receptor muscarinic 1 (CHRM1) small molecule antagonists, cell-based qHTS assay (AID 1963588); also: nearly all actives have a fitted effect of over 40% in size
Method in brief: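 Compounds were tested at 15 concentrations in three independent runs. Dye-loaded CHRM1-CHO cells were exposed 5 min at room temperature before stimulation by acetylcholine added at 50nM. Intracellular calcium was read kinetically on FDSS for 3 min.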

[12] = biological target: Muscarinic acetylcholine receptor M1 (Homo sapiens) (UniProt P11229); test: Cholinergic receptor muscarinic 1 (CHRM1) small molecule agonists, cell-based qHTS assay (AID 1963589); also: nearly all actives have a fitted effect of over 35% in size
Method in brief: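 Kinetic fluorescence (1 s intervals) of calcium-sensitive dye in human M1 CHO cells after compound addition; cells pre-incubated 18 h at 37 C/5% CO2 and dye-loaded 1 h.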

[13] = cAMP Responsive Elements (CRE) small molecule agonists, cell-based qHTS assay (AID 1963590)
Method in brief: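 Test agents in DMSO were incubated 3 h at 37 C/5% CO2 with CRE-bla HEK 293T cells seeded 18 h earlier; LiveBLAzer B/G FRET substrate was added and read after 2 h at room temperature.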

[14] = cAMP Responsive Elements (CRE) small molecule antagonists, cell-based qHTS assay (AID 1963591; active = well fitted inhibition curve with a large enough effect in the signal ratio in the repeat runs, not every such curve was filed as active; the % refers to the signal ratio)
Method in brief: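 Reporter line CRE-bla HEK 293T in dialyzed-FBS DMEM; cells preincubated 18 h, treated 3 h with compound plus NKH477 (0.25 uM final); LiveBLAzer FRET, 2 h RT.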

[15] = biological target: Beta-2 adrenergic receptor (Homo sapiens) (UniProt P07550); test: Adrenergic beta2 receptor (ADRB2) small molecule antagonists, cell-based qHTS assay (AID 1963592); also: series mostly up to about 92 µM; nearly all actives have a fitted effect of over 50% in size
Method in brief: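 Assay format: CHO-ADRB2 cells, 18-20hr seeding at 37C/5% CO2, then compound plus 1nM isoproterenol agonist mix for 0.5hr RT. Homogeneous time-resolved fluorescence cAMP detection after 1hr, expressed as 665/615 nm ratio.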

[16] = biological target: Beta-2 adrenergic receptor (Homo sapiens) (UniProt P07550); test: Adrenergic beta2 receptor (ADRB2) small molecule agonists, cell-based qHTS assay (AID 1963593);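 also: CHO cells stably overexpressing human ADRB2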
Method in brief: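 CHO cells stably over-expressing ADRB2 were plated overnight at 37C, then dosed with compounds plus a stimulation mix containing 100uM IBMX and 25uM Ro-20-1724 for 0.5hr at room temperature. cAMP was measured by HTRF competition, 1hr.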

[17] = biological target: D(2) dopamine receptor (Homo sapiens) (UniProt P14416); test: Dopamine D2 receptor (DRD2) small molecule agonists, cell-based qHTS assay (AID 1963594); also: nearly all actives have a fitted effect of over 35% in size
Method in brief: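 HEK293 cells stably expressing human DRD2, pre-treated with PDE inhibitor Ro20-1724 (0.1 mM final) and compound 10 min at room temperature, then stimulated with NKH477 (200nM […]) for 30 min. cAMP read by HTRF (665/620 nm).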

[18] = biological target: D(2) dopamine receptor (Homo sapiens) (UniProt P14416); test: Dopamine D2 receptor (DRD2) small molecule antagonists, cell-based qHTS assay (AID 1963595; active = well fitted inhibition curve with a large enough effect in the signal ratio in the repeat runs, with a control signal flat; the % refers to the signal ratio)
Method in brief: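 HEK293 cells stably expressing DRD2 were preincubated with 0.1 mM Ro20-1724, then with compound for 10 min at room temperature. Cells were stimulated with 200 nM NKH477 plus 12 nM quinpirole for 30 min, and cAMP was read by HTRF.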

[19] = p53 small molecule agonists, cell-based qHTS assay with human liver microsomes (AID 1963577);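 also: p53 response element beta-lactamase reporter cells with liver microsomes plus NADPH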
Method in brief: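 16 h, 37 C exposure of p53RE-bla cells to compounds with human liver microsomes and NADPH (0.5 mg/mL final each); detection via LiveBLAzer mixture, 2 h dark at room temperature.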

Sequence of Muscarinic acetylcholine receptor M1 (Homo sapiens) (P11229 whole entry, looked up): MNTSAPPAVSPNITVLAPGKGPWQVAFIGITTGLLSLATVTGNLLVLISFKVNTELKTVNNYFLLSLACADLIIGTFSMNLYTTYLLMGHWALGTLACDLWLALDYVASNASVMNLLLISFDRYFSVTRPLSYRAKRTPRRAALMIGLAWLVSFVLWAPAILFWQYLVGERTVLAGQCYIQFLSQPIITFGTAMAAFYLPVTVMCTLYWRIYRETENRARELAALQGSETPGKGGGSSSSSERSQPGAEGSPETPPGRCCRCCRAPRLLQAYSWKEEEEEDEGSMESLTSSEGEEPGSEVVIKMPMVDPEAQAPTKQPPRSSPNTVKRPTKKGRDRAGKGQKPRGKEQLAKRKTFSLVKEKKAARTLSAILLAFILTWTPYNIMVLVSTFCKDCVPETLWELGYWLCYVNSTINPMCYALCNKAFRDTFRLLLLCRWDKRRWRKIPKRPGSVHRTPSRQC
Sequence of Beta-2 adrenergic receptor (Homo sapiens) (P07550 whole entry, looked up): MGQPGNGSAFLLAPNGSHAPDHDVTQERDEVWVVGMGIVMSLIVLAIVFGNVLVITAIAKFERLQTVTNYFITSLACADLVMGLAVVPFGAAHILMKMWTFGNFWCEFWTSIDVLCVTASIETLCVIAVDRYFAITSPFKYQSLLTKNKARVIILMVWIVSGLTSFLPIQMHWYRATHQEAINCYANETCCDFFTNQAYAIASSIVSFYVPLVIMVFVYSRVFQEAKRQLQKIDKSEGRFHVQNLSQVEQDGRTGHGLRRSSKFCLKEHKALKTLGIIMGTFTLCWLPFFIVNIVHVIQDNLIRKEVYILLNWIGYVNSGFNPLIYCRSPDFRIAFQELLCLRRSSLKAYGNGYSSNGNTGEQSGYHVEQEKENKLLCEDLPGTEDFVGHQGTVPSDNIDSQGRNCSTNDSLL
Sequence of 5-hydroxytryptamine receptor 2A (Homo sapiens) (P28223 whole entry, looked up): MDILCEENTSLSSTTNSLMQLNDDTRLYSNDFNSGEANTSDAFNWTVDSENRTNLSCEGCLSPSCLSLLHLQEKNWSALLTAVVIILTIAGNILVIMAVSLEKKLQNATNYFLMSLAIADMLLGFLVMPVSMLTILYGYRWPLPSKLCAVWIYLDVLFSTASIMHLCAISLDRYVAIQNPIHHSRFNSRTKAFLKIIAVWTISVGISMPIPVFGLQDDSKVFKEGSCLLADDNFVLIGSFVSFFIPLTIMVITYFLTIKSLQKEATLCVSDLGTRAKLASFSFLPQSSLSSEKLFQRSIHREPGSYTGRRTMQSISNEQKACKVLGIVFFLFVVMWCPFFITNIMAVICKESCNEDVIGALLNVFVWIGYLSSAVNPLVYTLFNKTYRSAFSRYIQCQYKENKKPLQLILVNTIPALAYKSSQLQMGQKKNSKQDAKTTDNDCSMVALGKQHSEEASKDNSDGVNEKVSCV
Sequence of D(2) dopamine receptor (Homo sapiens) (P14416 whole entry, looked up): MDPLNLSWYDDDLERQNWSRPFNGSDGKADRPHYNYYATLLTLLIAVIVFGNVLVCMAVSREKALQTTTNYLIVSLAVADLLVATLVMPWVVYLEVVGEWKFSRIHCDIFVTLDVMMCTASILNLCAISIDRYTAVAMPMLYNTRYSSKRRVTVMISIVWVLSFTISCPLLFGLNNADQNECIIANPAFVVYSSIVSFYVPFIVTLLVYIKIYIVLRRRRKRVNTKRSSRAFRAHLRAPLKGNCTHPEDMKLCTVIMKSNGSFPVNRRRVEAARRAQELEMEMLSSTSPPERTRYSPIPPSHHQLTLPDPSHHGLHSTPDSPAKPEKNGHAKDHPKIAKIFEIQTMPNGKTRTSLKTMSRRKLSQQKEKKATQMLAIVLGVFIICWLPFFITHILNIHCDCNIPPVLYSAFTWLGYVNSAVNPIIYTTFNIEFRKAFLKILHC
Sequence of KiSS-1 receptor (Homo sapiens) (Q969F8 whole entry, looked up): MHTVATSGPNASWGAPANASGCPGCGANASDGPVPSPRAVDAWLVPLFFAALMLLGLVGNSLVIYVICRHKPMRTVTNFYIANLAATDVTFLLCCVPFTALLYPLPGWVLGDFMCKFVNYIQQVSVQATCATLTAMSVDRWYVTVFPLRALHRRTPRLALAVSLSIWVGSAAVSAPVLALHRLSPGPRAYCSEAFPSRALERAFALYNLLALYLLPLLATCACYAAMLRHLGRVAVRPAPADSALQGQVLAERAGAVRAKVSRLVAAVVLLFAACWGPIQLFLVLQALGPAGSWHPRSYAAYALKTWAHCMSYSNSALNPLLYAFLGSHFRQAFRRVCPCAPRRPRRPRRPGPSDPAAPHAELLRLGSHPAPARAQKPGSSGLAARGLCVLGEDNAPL

Row | SMILES | Potency [1] | Potency [2] | Potency [3] | Potency [4] | Potency [5] | Potency [6] | Potency [7] | Potency [8] | Potency [9] | Potency [10] | Potency [11] | Potency [12] | Potency [13] | Potency [14] | Potency [15] | Potency [16] | Potency [17] | Potency [18] | Potency [19]
1 | CCCCC(CC)COC(=O)CCCCC(=O)OCc1ccccc1 (centres undefined) | inactive | inactive | inactive | inactive | inactive | inactive | inactive | inactive | inactive | inactive | inactive | inactive | inactive | inactive | inactive | inactive | inactive | inactive | –
2 | CCC(CC)CO | inactive | inactive | inactive | inactive | – | inactive | inactive | – | inactive | inactive | inactive | inactive | inactive | inactive | inactive | inactive | – | inactive | –
3 | O=c1c2ccccc2oc2ccccc12 | inactive | inactive | inactive | inactive | – | inactive | inactive | inactive | inactive | inactive | inactive | inactive | inactive | inactive | inactive | inactive | inactive | inactive | –
4 | O=C(O)CN1C(=O)c2cccc3cccc(c23)C1=O | inactive | inactive | inactive | inactive | inactive | inactive | inactive | – | inactive | inactive | inactive | inactive | inactive | inactive | inactive | – | inactive | inactive | –
5 | Cc1ccc2c(c1)CCCN2 | inactive | inactive | inactive | inactive | – | inactive | inactive | inactive | inactive | – | – | inactive | – | – | inactive | inactive | inactive | inactive | –
6 | NC(=O)n1c(O)c(C(=O)c2cccs2)c2cc(Cl)ccc21 | inactive | 26.6 µM (active) | inactive | inactive | inactive | inactive | inactive | inactive | inactive | inactive | inactive | inactive | – | – | inactive | – | inactive | inactive | –
7 | Cc1cc(C)c(N)cc1C | inactive | inactive | inactive | inactive | – | inactive | inactive | inactive | inactive | inactive | inactive | inactive | inactive | inactive | inactive | – | inactive | inactive | –
8 | O=C1C=CC(=O)N1c1ccc(Cc2ccc(N3C(=O)C=CC3=O)cc2)cc1 | 27.3 µM (active) | 9.69 µM (active) | inactive | inactive | – | 16.2 µM (active) | – | – | 37.5 µM (active) | 43.6 µM (active) | – | – | – | – | – | – | – | – | inactive
9 | O=C(Cl)c1ccc([N+](=O)[O-])cc1 | inactive | inactive | inactive | inactive | – | inactive | inactive | inactive | inactive | inactive | inactive | inactive | inactive | inactive | inactive | – | inactive | inactive | –
10 | CC(=O)OCC(CCn1cnc2cnc(N)nc21)COC(C)=O | inactive | inactive | inactive | inactive | – | inactive | inactive | inactive | – | – | – | – | inactive | inactive | inactive | inactive | inactive | – | –
11 | CC(NCCC(c1ccccc1)c1ccccc1)c1ccccc1 (centres undefined) | 26.6 µM (active) | inactive | inactive | inactive | inactive | inactive | inactive | inactive | – | 23.9 µM (active) | inactive | inactive | – | – | – | – | inactive | – | –
12 | CC(C)CC(C)(C)C | inactive | inactive | inactive | inactive | – | inactive | inactive | inactive | – | inactive | inactive | inactive | – | – | inactive | – | inactive | inactive | –
13 | COCc1nnc(-c2ccc[n+]([O-])c2)n1-c1c(Cl)c(Cl)cc2[nH]c(=O)c(=O)[nH]c12 | inactive | inactive | inactive | inactive | – | inactive | inactive | inactive | inactive | inactive | inactive | inactive | inactive | inactive | inactive | inactive | inactive | inactive | –
14 | CN(C)C(=O)COC(=O)Cc1ccc(OC(=O)c2ccc(N=C(N)N)cc2)cc1 | inactive | inactive | inactive | inactive | – | inactive | inactive | inactive | inactive | inactive | – | inactive | inactive | inactive | inactive | inactive | inactive | inactive | –
